Mdm2-MdmX inh = disrupts the human Mdm2-MdmX interaction | actives 3% (n = 330,000) | SaOS-2 split-luciferase Mdm2/MdmX complementation, luminescence | inhibition, % at 8 µM | O15151+Q00987;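 active = inhibition of at least 50% at 8 µM in the primary screen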
MPTP inh = blocks calcium-induced mitochondrial swelling; isolated mouse mitochondria, Ca2+ swelling absorbance, 30 min; inhibition, % at 10 µM; actives 1.4% (n = 360,000);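 active = inhibition of 50% or more, scaled per plate between neutral and stimulator controls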;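 note: 0% = DMSO wells given calcium and 100% = 1 mM EGTA wells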
Beta apoptosis = beta cell apoptosis inhibition; INS-1E cytokine-induced death, ATP luminescence, 48 h; percent of positive-control rescue, neutral wells zero; protection from apoptosis, % (test concentration not listed); actives 0.8% (n = 300,000); AID 435005;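 active = Every replicate reaches about 75%, or at least half do and their mean reaches it too, limit read from the data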;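 note: 0% = cytokine-treated negative control wells and 100% = positive control rescue; higher means more ATP so stronger rescue from cytokine killing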
SKKanGAS inh = blocks kanamycin growth of S. pyogenes SKKanGAS strain | BacTiter-Glo, 6 h | inhibition, % at 7.5 µM | actives 1.3% (n = 300,000);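 active = mean replicate score, as percent of positive control median, at least 50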;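 note: strain carries kanamycin resistance gene driven by streptokinase promoter and grows in 40 µg/ml kanamycin; loss of luminescence reflects streptokinase promoter inhibition or plain growth inhibition; 0% = median of DMSO wells and 100% = positive control at its reference dose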
GRIN3A LBD mod = modulates the human NR3A ligand-binding domain; NR3A LBD differential scanning fluorimetry, Tm shift; 0% = protein alone, 100% = glycine-bound protein; Tm shift relative to glycine control, % at 25 µM; actives 2.5% (n = 340,000);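 active = melting temperature shift of at least 10% of the positive control shift, at one fixed dose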
CSC inhib = cancer stem cell inhibition; cancer stem cell-like cells viability, luminescence; inhibition, % at 7.5 µM; actives 1.1% (n = 300,000); in the data active = inhibition above about 75%; tested in HMLE shEcad cells
Mdm2-MdmX conf = confirmation of human Mdm2/MdmX interaction inhibitors | shares compounds with Mdm2-MdmX inh | Mdm2-MdmX binding, luminescent assay | inhibition, % at 8 µM | actives 55% (n = 10,000); in the data active = inhibition above about 40%
Full FLuc ctr = inhibits full-length luciferase, flagging false Mdm2/MdmX hits. inhibition, % at 8 µM. AID 504607. actives 77% (n = 6,200). SaOS-2 full-length luciferase counterscreen, luminescence. shares compounds with Mdm2-MdmX inh;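 active = mean inhibition at 8 µM reaching about 37%, which flags the compound as non-specific, limit read from the data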;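 note: p53-null SaOS-2 cells with luciferase driven by a doxycycline-inducible promoter; compound on cells about two nights before reading with doxycycline added after day one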
The depositor's hits bear a star. Hits are enriched below; roughly 6.9% of the tested compounds scored in any of these assays.

Screening Cc1ccnc(NS(=O)(=O)c2ccc(NC(=O)Cc3ccc(Br)cc3)cc2)n1 returned Mdm2-MdmX inh 17, MPTP inh 1, Beta apoptosis -2, SKKanGAS inh 17, GRIN3A LBD mod 1 and CSC inhib 4.
Screening O=C(Nc1ccccc1)Nc1ccc(F)cc1F returned Mdm2-MdmX inh -22, MPTP inh 17, Beta apoptosis 5, SKKanGAS inh -2, GRIN3A LBD mod -8 and CSC inhib 4.
Screening CN(C)C(=O)c1cccc(-c2cccc(-c3nc(C(=O)NCc4ccccc4)cc4c3[C@H](CCO)N(S(=O)C(C)(C)C)C4)c2)c1 (some centres undefined) returned MPTP inh -1.
Screening Oc1c(C(c2ccccn2)N2CCC(Cc3ccccc3)CC2)cc(Cl)c2cccnc12 (centres undefined) returned Mdm2-MdmX inh 56*, Beta apoptosis 16, SKKanGAS inh 75*, GRIN3A LBD mod -3, Mdm2-MdmX conf 38 and Full FLuc ctr 33.
For CC1(C)Cc2c(c(N3CCCC3)nc3sc4c(N5CCNCC5)ncnc4c23)CO1 the results were Mdm2-MdmX inh 58*, SKKanGAS inh 9, GRIN3A LBD mod -2, CSC inhib 10 and Mdm2-MdmX conf 5.
For Cc1[nH]nc2c1-c1nc3ccccc3nc1C(C)(C)C2 the results were Mdm2-MdmX inh 50*, MPTP inh 1, Beta apoptosis -8, SKKanGAS inh 15, GRIN3A LBD mod -1 and Mdm2-MdmX conf 27.
CCc1ccc(C(=O)Cn2ncc(Cl)c(Cl)c2=O)cc1 was read as Mdm2-MdmX inh 96*, MPTP inh 4, Beta apoptosis -11, SKKanGAS inh -15, GRIN3A LBD mod -3, CSC inhib -6, Mdm2-MdmX conf 88* and Full FLuc ctr 51*.
CCOC(=O)c1c(C)[nH]c(C(=O)CSc2nnnn2-c2ccc(C)cc2)c1C was read as Mdm2-MdmX inh 66*, MPTP inh -2, Beta apoptosis 1, SKKanGAS inh -5, GRIN3A LBD mod 2, CSC inhib 5 and Mdm2-MdmX conf 8.
For Cc1ccc(-n2nnnc2-c2cnc(N3CCCC3)nc2C(F)(F)F)cc1 the results were Mdm2-MdmX inh 1, MPTP inh -1, Beta apoptosis -5, SKKanGAS inh 2, GRIN3A LBD mod 2 and CSC inhib -2.
`COc1cccc(NC(=O)Nc2nnc(CC(=O)NCc3ccccc3)s2)c1` gave Mdm2-MdmX inh 56*, MPTP inh 5, Beta apoptosis -9, SKKanGAS inh -6, GRIN3A LBD mod -5, CSC inhib -18, Mdm2-MdmX conf 51* and Full FLuc ctr 35.
For COc1ccc(/C=C2/Sc3ccc(C(=O)NCCCN4CCOCC4)cc3NC2=O)cc1OC the results were Mdm2-MdmX inh 76*, MPTP inh 0, SKKanGAS inh 2, GRIN3A LBD mod 2, CSC inhib 7 and Mdm2-MdmX conf 19.
`O=C(N/C(=C/C=C\c1ccccc1)C(=O)N1CCOCC1)c1ccc(Br)cc1` gave Mdm2-MdmX inh 29, MPTP inh 0, Beta apoptosis -6, SKKanGAS inh 5, GRIN3A LBD mod 0 and CSC inhib -11.
CCc1noc(C)c1C(=O)N1CCN(S(=O)(=O)c2ccc(Cl)s2)CC1 was read as Mdm2-MdmX inh -16, MPTP inh -1, Beta apoptosis -1, SKKanGAS inh -4, GRIN3A LBD mod -1 and CSC inhib -11.
COc1ccc(CCNC(=O)c2ccc3c(c2)S(=O)(=O)N=C2CCCCCN23)cc1OC was read as MPTP inh -1.
Screening Nc1nc(/C=C/c2cccnc2)nc(-c2ccccc2O)n1 returned Mdm2-MdmX inh 76*, MPTP inh 26, Beta apoptosis 4, SKKanGAS inh 6, GRIN3A LBD mod 1, CSC inhib 21, Mdm2-MdmX conf 73* and Full FLuc ctr 64*.
`COc1ccccc1C/C(N)=N/OC(=O)c1cccc([N+](=O)[O-])c1` gave Mdm2-MdmX inh 33, MPTP inh -2, Beta apoptosis -3, SKKanGAS inh -9, GRIN3A LBD mod 1 and CSC inhib -1.
Screening O=C(NCc1ccccc1)C(=O)NCC1OCCN1C(=O)c1cccs1 (centres undefined) returned Mdm2-MdmX inh 1, MPTP inh 0, Beta apoptosis 0, SKKanGAS inh -5, GRIN3A LBD mod 0 and CSC inhib -5.
Screening Fc1ccccc1C1c2[nH]c3ccccc3c2CCN1CCCn1cccn1 (centres undefined) returned Mdm2-MdmX inh 59*, MPTP inh 0, Beta apoptosis -4, SKKanGAS inh 1, GRIN3A LBD mod -1, CSC inhib -4 and Mdm2-MdmX conf 22.
Screening Cc1cc(C)c2ccc(NN)nc2c1O returned Mdm2-MdmX inh 59*, MPTP inh 2, Beta apoptosis 5, SKKanGAS inh 68*, GRIN3A LBD mod -1, CSC inhib 20, Mdm2-MdmX conf 41* and Full FLuc ctr 47*.
Screening CCOc1cccc2sc(N(CCN(C)C)C(=O)CCS(=O)(=O)c3ccccc3)nc12 returned Mdm2-MdmX inh -26, MPTP inh 0, Beta apoptosis -3, SKKanGAS inh 1, GRIN3A LBD mod 5 and CSC inhib -7.
For Cc1cc(NC(=O)CCC(=O)N(CC(=O)NC2CCCC2)c2ccc(C(C)C)cc2)no1 the results were Mdm2-MdmX inh 5, MPTP inh 2, Beta apoptosis 3, SKKanGAS inh -9, GRIN3A LBD mod 1 and CSC inhib -46.
Screening Cc1nc(N2CCC(C)CC2)c2c(C)c(C(=O)Nc3ccc(C)c(F)c3)sc2n1 returned Mdm2-MdmX inh 15, MPTP inh 44, Beta apoptosis 10, SKKanGAS inh 47 and GRIN3A LBD mod -5.
Screening Cc1ccc(NC(=S)N(CCCN2CCCC2)Cc2cccn2Cc2ccc(Cl)cc2)cc1Cl returned Mdm2-MdmX inh 76*, MPTP inh 7, Beta apoptosis 7, SKKanGAS inh 32, GRIN3A LBD mod -2, CSC inhib 144*, Mdm2-MdmX conf 39 and Full FLuc ctr 58*.
Screening COc1ccc(NC(=O)c2ccc3c(c2)n(C)c(=O)n3C)cc1 returned Mdm2-MdmX inh 52*, MPTP inh -3, SKKanGAS inh -6, GRIN3A LBD mod 0, CSC inhib -6 and Mdm2-MdmX conf 9.
Screening CC(=O)N1CCN(CC(C)(C)NS(=O)(=O)c2ccccc2)CC1 returned Mdm2-MdmX inh -10, MPTP inh 0, Beta apoptosis -4, GRIN3A LBD mod 0 and CSC inhib -5.
For CC(CCc1ccccc1)NC(=O)COC(=O)c1ccc(NC(=O)CC#N)cc1 (centres undefined) the results were Mdm2-MdmX inh 11, MPTP inh 0, Beta apoptosis -2, SKKanGAS inh 13, GRIN3A LBD mod 0 and CSC inhib -1.
